Inconclusive results are not listed. Entries that show only a call come without a potency. Where a structure was tested more than once in an assay, its records may differ in their call. Activity calls are given as the source filed them. Calls come from the whole dose curve.
Legend:
[1] = molecular target: Acetylcholinesterase (Homo sapiens) (UniProt P22303); test: Acetylcholinesterase (AChE) small molecule antagonists: colormetric cell-based qHTS assay (AID 1347395); note: nearly all actives have a fitted effect of over 30% in size
In short: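 After overnight attachment at 37 C, SH-SY5Y cells get 30 min compound exposure; detection cocktail (acetylthiocholine, DTNB) then incubates 90 min at 37 C, and absorbance reflects AChE-generated thiocholine.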

[2] = molecular target: Acetylcholinesterase (Homo sapiens) (UniProt P22303); test: Acetylcholinesterase (AChE) small molecule antagonists: enzyme-based qHTS assay (AID 1347397); conditions: Potency: AChE enzyme activity inhibition; outcome: AChE enzyme activity inhibition; note: nearly all actives have a fitted effect of over 55% in size; note: potency is the fitted concentration of half-maximal effect
In short: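 rhAChE 50 mU/mL (dispensed) + cpd or DMSO, 30 min RT; add DTNB/acetylthiocholine cocktail, 10 min RT; colorimetric thiocholine readout. qHTS, 1536-well format.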

[3] = molecular target: Acetylcholinesterase (Homo sapiens) (UniProt P22303); test: Acetylcholinesterase (AChE) small molecule antagonists: fluorescence cell-based qHTS assay (AID 1347398); conditions: Potency: AChE activity; outcome: AChE activity; note: nearly all actives have a fitted effect of over 50% in size; note: potency is the fitted concentration of half-maximal effect
In short: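 Read-out is Thiolite Green fluorescence at Ex/Em = 490/520 nm, formed by reaction with thiocholine released when cellular AChE in SH-SY5Y cells hydrolyzes acetylthiocholine. Compounds were preincubated 30 min at 37 C before substrate.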

[4] = molecular target: Acetylcholinesterase (Homo sapiens) (UniProt P22303); test: Acetylcholinesterase (AChE) small molecule antagonists: enzyme-based qHTS assay with human liver microsomes (AID 1347399); conditions: Potency: qHTS inhibition; outcome: qHTS inhibition; note: nearly all actives have a fitted effect of over 60% in size
In short: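 Recombinant human AChE (50 mU/mL in the enzyme mix) and human liver microsomes (0.25 mg/mL final) were preincubated with compound and NADPH (0.25 mg/mL final) for 30 min at 37 C. Acetylthiocholine/DTNB was then added; thiocholine was read colorimetrically after 10 min at room temperature.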

Sequence of Acetylcholinesterase (Homo sapiens) (P22303 whole entry, looked up): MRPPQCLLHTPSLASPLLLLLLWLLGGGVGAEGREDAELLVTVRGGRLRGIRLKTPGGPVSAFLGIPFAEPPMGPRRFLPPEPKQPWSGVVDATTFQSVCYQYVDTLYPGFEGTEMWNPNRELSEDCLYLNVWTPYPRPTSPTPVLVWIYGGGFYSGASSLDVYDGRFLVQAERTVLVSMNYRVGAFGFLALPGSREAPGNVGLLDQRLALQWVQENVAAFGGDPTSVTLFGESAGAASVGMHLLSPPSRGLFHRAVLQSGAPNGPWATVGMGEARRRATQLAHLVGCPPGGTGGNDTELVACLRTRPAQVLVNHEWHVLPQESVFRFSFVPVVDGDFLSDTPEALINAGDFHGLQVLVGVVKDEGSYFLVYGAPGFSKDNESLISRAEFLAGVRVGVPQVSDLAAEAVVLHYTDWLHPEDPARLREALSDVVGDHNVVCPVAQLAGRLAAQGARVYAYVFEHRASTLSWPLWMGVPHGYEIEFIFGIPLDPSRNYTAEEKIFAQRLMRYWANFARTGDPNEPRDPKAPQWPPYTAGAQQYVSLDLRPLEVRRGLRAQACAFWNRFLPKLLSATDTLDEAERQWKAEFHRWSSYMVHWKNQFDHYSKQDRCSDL

SMILES	Potency [1]	Potency [2]	Potency [3]	Potency [4]	activity, negative = inhibition [1]	activity change, negative = inhibition [2]	activity change, negative = inhibition [3]	activity change, negative = inhibition [4]
OCC#CCO	inactive	inactive	inactive	inactive	–	–	–	–
C[Si]1(C)N[Si](C)(C)N[Si](C)(C)N1	inactive	inactive	inactive	inactive	–	–	–	–
CO[C@]1(NC(=O)CSC(F)F)C(=O)N2C(C(=O)O)=C(CSc3nnnn3CCO)CO[C@H]21	inactive	inactive	inactive	inactive	–	–	–	–
CCCC(O)C(CC)CO (stereo not given)	inactive	inactive	inactive	inactive	–	–	–	–
BrCc1cccc(Oc2ccccc2)c1	inactive	inactive	inactive	inactive	–	–	–	–
CC(Oc1c(Cl)cccc1Cl)C1=NCCN1 (stereo not given)	inactive	inactive	inactive	inactive	–	–	–	–
[Cl][Sc]([Cl])[Cl]	inactive	inactive	inactive	inactive	–	–	–	–
C[C@H]1C[C@@H]2[C@H]([C@@H](O)C[C@@]3(C)[C@H]2CC[C@]3(O)C(=O)CO)[C@@]2(C)C=CC(=O)C=C12	inactive	inactive	inactive	inactive	–	–	–	–
Cc1ccc(Cl)c(N)c1Cl	inactive	inactive	inactive	inactive	–	–	–	–
CC/C=C\CCO	inactive	inactive	inactive	inactive	–	–	–	–
CCCCC(CC)COCCC#N (stereo not given)	inactive	inactive	inactive	inactive	–	–	–	–
C=Cc1c(C)c2cc3[nH]c(cc4nc(cc5nc(cc1[nH]2)C(C)=C5CCC(=O)O)C(CCC(=O)O)=C4C)c(C)c3C=C	inactive	inactive	inactive	inactive	–	–	–	–
C[C@@H]1CCN(C(=O)[C@H](CCCN=C(N)N)NS(=O)(=O)c2cccc3c2NC[C@H](C)C3)[C@@H](C(=O)O)C1	inactive	inactive	inactive	inactive	–	–	–	–
C=CC(=O)OCCOCCOC(=O)C=C	inactive	inactive	inactive	inactive	–	–	–	–
C=CC(=C)CCC=C(C)C	inactive	inactive	inactive	inactive	–	–	–	–
C=CCSSCCC	inactive	inactive	inactive	inactive	–	–	–	–
CC1=CC[C@H]2C[C@@H]1C2(C)C	inactive	63.9 µM (active) and inactive	32 µM (active) and inactive	inactive	–	–	–	–
Nc1ccc2c(O)cc(S(=O)(=O)O)cc2c1	inactive	inactive	inactive	inactive	–	–	–	–
CC(O)CN (stereo not given)	inactive	inactive	inactive	inactive	–	–	–	–
O=C(OCCCCCCOC(=O)c1ccccc1)c1ccccc1	inactive	inactive	inactive	inactive	–	–	–	–

SMILES	Potency [1]	Potency [2]	Potency [3]	Potency [4]	activity, negative = inhibition [1]	activity change, negative = inhibition [2]	activity change, negative = inhibition [3]	activity change, negative = inhibition [4]
N[C@H](C(=O)O)c1ccc(O)cc1	–	–	–	–	0% [at 23.6 µM] (inactive)	0.185% [at 23.6 µM] (inactive)	10.4% [at 23.8 µM] (inactive)	-0.0013% [at 23.6 µM] (inactive)
CO/N=C(/C(=O)N[C@@H]1C(=O)N2C(C(=O)[O-])=C(C[n+]3ccn4ncccc43)CS[C@H]12)c1nsc(N)n1	inactive	inactive	inactive	inactive	–	–	–	–
CC(C)CCCCCCN	inactive	inactive	inactive	inactive	–	–	–	–
[O]=[Bi]	–	–	–	–	1.07% [at 10.5 µM] (inactive)	2.59% [at 10.5 µM] (inactive)	3.63% [at 10.5 µM] (inactive)	-4.69% [at 10.5 µM] (inactive)
CC/C=C\CCOC(=O)CC	inactive	inactive	inactive	inactive	–	–	–	–
C=CC(=O)OCCCCCCCC	inactive	inactive	inactive	inactive	–	–	–	–
C[C@H](N)[C@H](O)c1cccc(O)c1	inactive	inactive	inactive	inactive	–	–	–	–
CC(=O)O[C@H]1C[C@@H]2CC[C@@]1(C)C2(C)C	inactive	inactive	inactive	inactive	–	–	–	–
O=[N+]([O-])c1ccc2c(c1)Cc1ccccc1-2	inactive	inactive	39.9 µM (active) and inactive	inactive	–	–	–	–
CC(=O)c1ccc2c(c1)N(CCCN(C)C)c1ccccc1S2	inactive	inactive	inactive	inactive	–	–	–	–
C=C(C)C(=O)OCC(O)CO (stereo not given)	inactive	inactive	inactive	inactive	–	–	–	–
O=C(O)c1ccccc1Nc1cccc(C(F)(F)F)c1	inactive	inactive	inactive	inactive	–	–	–	–
CC/C=C\CCOC(=O)c1ccccc1O	inactive	inactive	inactive	inactive	–	–	–	–
C=CC(C)(C)C	inactive	inactive	inactive	inactive	–	–	–	–
CCCCCCCCC(CCCCCC)C(=O)O (stereo not given)	inactive	inactive	inactive	inactive	–	–	–	–
Nc1nnnn1-c1ccccc1	inactive	inactive	inactive	inactive	–	–	–	–
CC(C)(C(=O)c1cccnc1)c1cccnc1	inactive	inactive	inactive	inactive	–	–	–	–
O=C(CC(=O)c1ccccc1)c1ccccc1	inactive	inactive	inactive	inactive	–	–	–	–
Cc1ccc2c(c1)C(=O)c1ccccc1C2=O	inactive	inactive	inactive	inactive	–	–	–	–
c1cc(-c2ccncc2)ccn1	inactive	inactive	inactive	inactive	–	–	–	–

SMILES	Potency [1]	Potency [2]	Potency [3]	Potency [4]	activity, negative = inhibition [1]	activity change, negative = inhibition [2]	activity change, negative = inhibition [3]	activity change, negative = inhibition [4]
N#C[C@@H]1CC(F)(F)CN1C(=O)CNC1CC2CCC(C1)N2c1ncccn1 (stereo not given in full)	inactive	inactive	inactive	inactive	–	–	–	–
O=C(O)CONC(=O)c1ccccc1	inactive	inactive	inactive	inactive	–	–	–	–
CCN1C(=O)c2ccccc2C1Nc1ccc(OCCN2CCCCC2)cc1 (stereo not given)	inactive	inactive	inactive	inactive	–	–	–	–
CCCCOC(=O)C(C)Oc1ccc(Oc2ccc(C(F)(F)F)cn2)cc1 (stereo not given)	inactive	inactive	inactive	inactive	–	–	–	–
CCC1(c2ccccc2)C(=O)NCNC1=O	inactive	inactive	inactive	inactive	–	–	–	–
O=[N+]([O-])c1ccc(F)cc1F	inactive	inactive	inactive	inactive	–	–	–	–
COc1ccc2c(c1)CCCC2=O	inactive	inactive	inactive	inactive	–	–	–	–
C=CCCCCCCCCCC	inactive	inactive	inactive	inactive	–	–	–	–
CC(CCC(=O)O)(c1ccc(O)cc1)c1ccc(O)cc1	inactive	inactive	inactive	inactive	–	–	–	–
O=C(Nc1ccccc1)c1cc([N+](=O)[O-])ccc1Cl	inactive	inactive	inactive	inactive	–	–	–	–
CCN(CC)CC(=O)Nc1c(C)cccc1C(=O)OC	inactive	inactive	inactive	inactive	–	–	–	–
CNC(=O)c1c(I)c(NC(=O)CCCCC(=O)Nc2c(I)c(C(=O)O)c(I)c(C(=O)NC)c2I)c(I)c(C(=O)O)c1I	inactive	inactive	inactive	inactive	–	–	–	–
CCOC(/C=C(\C)CCC=C(C)C)OCC	inactive	inactive	inactive	inactive	–	–	–	–
O=C(O)Cc1ccc2c(c1)C(=O)c1ccccc1CO2	inactive	inactive	inactive	inactive	–	–	–	–
C=C(C)C(=O)OCCOC(=O)CC(C)=O	inactive	inactive	inactive	inactive	–	–	–	–
NC(CO)C(=O)NNCc1ccc(O)c(O)c1O (stereo not given)	inactive	inactive	inactive	inactive	–	–	–	–
CCCCCCCCCCCCI	inactive	inactive	inactive	inactive	–	–	–	–
Nc1ccc(C(=O)Nc2ccccc2N)cc1	inactive	inactive	inactive	inactive	–	–	–	–
O=C(Cl)c1cc(Cl)cc(Cl)c1	inactive	inactive	inactive	inactive	–	–	–	–
CCOC(=O)CC(=O)OCC	inactive	inactive	inactive	inactive	–	–	–	–

From PubChem BioAssay (Tox21)
